Results on three compounds are retold here after PubChem BioAssay (NCATS).

The target of assay [1] is Peroxisome proliferator-activated receptor gamma (Homo sapiens) (UniProt P37231). The experiment in a line: qHTS assay for small molecule agonists of peroxisome proliferator-activated receptor gamma signaling (AID 588536; active = well fitted curve in the direction sought with a large enough effect in the signal ratio, with a control signal flat, not every such curve was filed as active; the % refers to the signal ratio;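 also: 0% = DMSO basal wells and 100% = rosiglitazone at 2 µM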). In outline: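 Ratiometric blue/green fluorescence (405 nm excitation; 460 and 530 nm emission) from CCF4-loaded HEK293 reporter cells serves as signal. Exposure to test compounds lasts 16 h at 37 C in medium containing 1% charcoal/dextran-treated serum.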
(In general: In qHTS, concentration-response curves come from the screen itself.)

Assay [2] concerns the target Vitamin D3 receptor (Homo sapiens) (UniProt P11473). The assay is described as follows: qHTS assay for small molecule agonists of vitamin D receptor signaling (AID 588543; calls by dose curve;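 also: 0% = DMSO basal and 100% = reference agonist control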). In a few lines: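 GeneBLAzer VDR-UAS-bla HEK293T cells in 2% charcoal-stripped FBS medium were dosed with compound titrations for 16 h at 37 °C; CCF4 β-lactamase readout (405 nm ex, 460/530 nm em). EC50 and efficacy from Hill fits, normalized to 50 nM calcitriol (100%) and DMSO (0%).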

The nature of assay [3]: qHTS assay for small molecule agonists of the antioxidant response element (ARE) signaling pathway (AID 651741; active = well fitted activation curve with a large enough effect in the signal ratio; the % refers to the signal ratio; also: potency is read from the fitted curve at half-maximal effect). In outline: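 CellSensor ARE-bla HepG2 cells (2,000/well) carrying ARE-driven beta-lactamase, exposed 16 h at 37 C. LiveBLAzer B/G FRET substrate added for 2 h at room temperature; fluorescence intensity read.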
The nature of assay [4]: qHTS assay for environmental chemicals that activate the Aryl hydrocarbon Receptor (AhR) signaling pathway (AID 651777). Also: % of control where 0% means no effect; nearly all actives have a fitted effect of over 15% in size. The note with it: 1A2-DRE human hepatoma cells, luciferase, 24 h; hits give high values. In a few lines: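 Induction of CYP1A2 transcription through AhR is detected by luciferase in 1A2-DRE hepatoma cells. Compounds or DMSO act for 24 hr at 37 C before a 30 min One-Glo step at room temperature.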

Assay [5] is described as follows: qHTS assay for cell viability of HEK293 cells (AID 743288). Also: potency is read from the fitted curve at half-maximal effect; nearly all actives have a fitted effect of over 50% in size. The settings on record: ATP luminescence (CellTiter-Glo), 18 h; max response: hits give low values. In a few lines: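 Parental HEK293 cells were seeded at 2,000 cells/well, rested at least 5 h at 37 C, then exposed to compounds in DMSO for 18 h at 37 C. Viability was read as ATP-dependent luciferase luminescence after 30 min at room temperature.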

Assay [6] addresses Nuclear receptor subfamily 1 group I member 2 (Rattus norvegicus) (UniProt Q9R1A7). The experiment in a line: qHTS assay for small molecule activators of the rat pregnane X receptor (rPXR) signaling pathway (AID 651751; call rule not given here; also: 0% is about no effect). The note with it: rPXR reporter cells, luciferase (One-Glo), 24 h.
Assay [7] deals with Cytochrome P450 2C9 (Homo sapiens) (UniProt P11712). The experiment in a line: qHTS Assay for Inhibitors and Substrates of Cytochrome P450 2C9 (AID 883). Also: potency is read from the fitted curve at half-maximal effect; nearly all actives have a fitted effect of over 60% in size. In a few lines:
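Human CYP2C9 (10nM) with Luciferin-H at 100uM (its KM) in 25mM KPO4; compound preincubated 10 min at 37C, then NADPH regeneration for 60 min at 37C. Luciferin read by luminescence after detection reagent; normalized to 57uM sulphaphenazole as full inhibition.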

For assay [8], the target named is DNA repair nuclease/redox regulator APEX1 (Homo sapiens) (UniProt P27695). The experiment in a line: qHTS Validation Assay for Inhibitors of the Human Apurinic/apyrimidinic Endonuclease 1 (APE1) (AID 1705;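 also: TAMRA fluorescence gain over two minutes as APE1 cuts a quenched THF abasic duplex; series mostly up to about 57 µM; % is scaled to controls: 0 for no effect and ±100 for the full control effect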). In outline: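 Human APE1 was preincubated with compound for 15 min at room temperature, then 50 nM (final) THF-abasic double-stranded DNA substrate bearing 5'-TAMRA and 3'-BHQ-2 was added. Incision-driven fluorescence rise (ex 525/em 598 nm) was read kinetically.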

Assay [9] in a line: Counterscreen for APE1 Inhibitors: Fluorescent Dye Displacement Validation Assay (AID 1707).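 Also: plate controls were ThO with dsDNA and no compound for no effect and ThO without dsDNA for full effect.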 In outline:
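Compounds are scored by their ability to displace Thiazole Orange (250 nM) from a 50 nM TAMRA-tagged duplex bearing a tetrahydrofuran abasic site. Buffer is 50 mM Tris-HCl pH7.5, 50mM NaCl, 2 mM MgCl2, 0.01% Tween-20.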
A general note: The purpose of a counterscreen is to sort out artefacts and off-target activity.

Assay [10] addresses Endonuclease 4 (Escherichia coli (strain K12)) (UniProt P0A6C1). The assay is described as follows: Counterscreen for APE1 Inhibitors: qHTS Validation Assay for Inhibitors of Endonuclease IV (AID 1708). Also: % is scaled to controls: 0 for no effect and ±100 for the full control effect. In a few lines: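 E. coli EndoIV at 2 nM final, preincubated 15 min at room temperature with compound, then 50 nM TAMRA/BHQ-2 THF abasic-site duplex added. Buffer: 50 mM Tris-HCl pH 7.5, 50 mM NaCl, 2 mM MgCl2, 1 mM DTT, 0.01% Tween-20. Kinetic fluorescence increase, third minus first read.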

Assay [11] in a line: qHTS for differential inhibitors of proliferation of Plasmodium falciparum line 7G8 (AID 1815).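 Also: potency is read from the fitted curve at half-maximal effect; parasite growth measured after three days of incubation.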
A short description of assay [12]: qHTS for differential inhibitors of proliferation of Plasmodium falciparum line W2 (AID 1883).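 Also: potency is read from the fitted curve at half-maximal effect; parasites grown with compound for 72 h before lysis and staining.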 The note with it: Potency: Plasmodium falciparum W2 proliferation inhibition.
Assay [13] deals with ATP-dependent DNA helicase Q1 (Homo sapiens) (UniProt P46063). The experiment in a line: qHTS Validation Assay for Inhibitors of RecQ-Like Dna Helicase 1 (RECQ1) (AID 2353).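 Also: plate controls were DMSO vehicle for no effect and enzyme-free control for full effect.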 In a few lines:
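50 nM RECQ1T1 preincubated 15 min with compound in Tris pH 8.0 buffer with MgCl2, DTT, Tween-20 and 2.5 ug/ml poly(dI-dC); started with 200 nM TAMRA/BHQ-2 forked duplex and 2 mM ATP. Unwinding read as fluorescence (525/598 nm), two reads 2 h apart.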

The nature of assay [14]: Quantitative high throughput screen for delayed death inhibitors of the malarial parasite plastid, 96 hour incubation (AID 488745).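 Also: luciferase-expressing P. falciparum in erythrocytes at 2% hematocrit and 0.1% parasitemia; series mostly up to about 29 µM; % is scaled to controls: 0 for no effect and ±100 for the full control effect; nearly all actives have a fitted effect of over 70% in size.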 In outline:
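Infected erythrocytes were added to compound in Albumax-supplemented RPMI 1640 at 0.1% parasitemia and 2% hematocrit (final), incubated 96 h at 37 C under 5% CO2, then luciferase reagent was added and luminescence measured.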

Assay [15] addresses Thyrotropin receptor (Homo sapiens) (UniProt P16473). The experiment in a line: qHTS Assay for Antagonists of the Thyroid Stimulating Hormone Receptor (AID 488980). Also: series mostly up to about 58 µM; 0% is about no effect. In a few lines: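 HEK293 cells transfected with human TSHR, suspended in HEPES-buffered HBSS with 70 uM RO 20-1724, were treated with compounds plus TSH at EC80 (4 nM final). cAMP was measured by competitive HTRF (cryptate anti-cAMP antibody, cAMP-d2 acceptor).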

Assay [16] has as its target Thyrotropin-releasing hormone receptor (Homo sapiens) (UniProt P34981). The experiment in a line: qHTS for Small Molecule Agonists and Allosteric Enhancers of Human TRH Receptor: Validation Screen for Agonists (AID 493127;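 active = calcium activation more than 3 SD above the typical response in the agonist read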;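 also: intracellular calcium rise by fluo-8 fluorescence before TRH EC20 addition; 0% is about no effect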). The settings on record: TRH receptor agonist cell assay; at 2 µM; hits give high values. In a few lines: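 Cells 2000/well, 10% FCS, 18 h 33.5C/5% CO2 → fluo-8 Ca dye, RT 30 min–1.5 h → FDSS baseline 10 × 1 s → compound added → 230 cycles (1 s/cycle) agonist mode. TRH controls.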

The target in assay [17] is Galactokinase (Homo sapiens) (UniProt P51570). The assay is described as follows: qHTS Validation Assay for Inhibitors of Human Galactokinase (GALK) (AID 493189). Also: 0% is about no effect. In outline:
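GALK (5 nM) with 35 uM ATP and 100 uM galactose in HEPES pH8.0, MgCl2, NaCl, DTT, BSA; 1 h at room temperature. Residual ATP read by Kinase-Glo Plus luminescence after 10 min.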

Assay [18] is described as follows: Validation screen for small molecules that induce DNA re-replication in SW480 colon adenocarcinoma cells (AID 504364). Also: 0% is about no effect. In a few lines: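 250 cells/well; compound pinned in; 48 hr, 37 C, 5% CO2; Hoechst added, 40 min; nuclear fluorescence imaged, 405 ex / 500-530 em; re-replication scored as increase in high-intensity nuclei.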
In assay [19] the target is Rap guanine nucleotide exchange factor 3 (Homo sapiens) (UniProt O95398). The experiment in a line: Confirmatory qHTS for antagonist of cAMP-regulated guanine nucleotide exchange factor 3 (EPAC1) (AID 1645880).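 Also: plate controls were DMSO only for no effect and full effect of the ATA control for full effect; nearly all actives have a fitted effect of over 55% in size.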 In outline: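 Nucleotide exchange uses 100 nM EPAC1, 250 nM RAP1B-BODIPY-GDP and 50 uM GDP, with compounds in a concentration-titration series. After 5 min at room temperature, fluorescence (480 nm ex/540 nm em) is read every 5 min for 30 min. Data are normalized to control ATA and DMSO.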

Assay [20] has the same target. The assay is described as follows: Confirmatory qHTS for agonist of cAMP-regulated guanine nucleotide exchange factor 3 (EPAC1) (AID 1645881).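 Also: EPAC1 catalysed release of BODIPY-GDP from Rap1B seen as fluorescence loss; 100% = effect of cAMP agonist control; nearly all actives have a fitted effect of over 75% in size.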

Unmarked numbers belong to inactive results. Records with an inconclusive call do not appear. Calls of active or inactive are those of the source. Unless noted, calls follow the shape of the dose curve; as a rule, active = well fitted curve in the direction sought with a large enough effect; inconclusive = small, poorly fitted or top-dose-only effect, or another doubt; inactive = no such curve, though single readings can be large; an effect the other way counts as inactive or inconclusive.

Chain of Rap guanine nucleotide exchange factor 3 (Homo sapiens) (O95398 whole entry, looked up): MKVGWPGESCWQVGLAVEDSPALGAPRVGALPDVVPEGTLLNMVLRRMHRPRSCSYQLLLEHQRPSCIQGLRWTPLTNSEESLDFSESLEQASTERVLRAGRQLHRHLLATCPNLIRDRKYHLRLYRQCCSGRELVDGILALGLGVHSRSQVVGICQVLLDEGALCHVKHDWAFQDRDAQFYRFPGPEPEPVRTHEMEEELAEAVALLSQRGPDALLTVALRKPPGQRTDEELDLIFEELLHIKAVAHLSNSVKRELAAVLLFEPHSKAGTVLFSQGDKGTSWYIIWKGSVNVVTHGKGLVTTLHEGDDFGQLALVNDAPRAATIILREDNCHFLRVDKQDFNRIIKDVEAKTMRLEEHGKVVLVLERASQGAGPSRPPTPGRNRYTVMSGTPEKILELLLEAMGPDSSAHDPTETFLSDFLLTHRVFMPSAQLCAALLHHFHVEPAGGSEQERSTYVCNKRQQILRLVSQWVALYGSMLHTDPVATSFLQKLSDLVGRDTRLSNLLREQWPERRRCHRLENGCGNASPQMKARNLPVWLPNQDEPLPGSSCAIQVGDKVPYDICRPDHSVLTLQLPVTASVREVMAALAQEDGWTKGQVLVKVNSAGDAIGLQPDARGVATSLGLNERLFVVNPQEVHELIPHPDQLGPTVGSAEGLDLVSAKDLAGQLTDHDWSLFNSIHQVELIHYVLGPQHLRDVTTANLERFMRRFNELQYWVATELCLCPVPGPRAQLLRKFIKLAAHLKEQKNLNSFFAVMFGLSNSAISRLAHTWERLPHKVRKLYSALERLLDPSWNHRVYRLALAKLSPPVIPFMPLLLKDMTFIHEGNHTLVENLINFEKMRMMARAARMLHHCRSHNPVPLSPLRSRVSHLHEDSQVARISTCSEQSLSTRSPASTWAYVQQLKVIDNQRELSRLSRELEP
Chain of Peroxisome proliferator-activated receptor gamma (Homo sapiens) (P37231 whole entry, looked up): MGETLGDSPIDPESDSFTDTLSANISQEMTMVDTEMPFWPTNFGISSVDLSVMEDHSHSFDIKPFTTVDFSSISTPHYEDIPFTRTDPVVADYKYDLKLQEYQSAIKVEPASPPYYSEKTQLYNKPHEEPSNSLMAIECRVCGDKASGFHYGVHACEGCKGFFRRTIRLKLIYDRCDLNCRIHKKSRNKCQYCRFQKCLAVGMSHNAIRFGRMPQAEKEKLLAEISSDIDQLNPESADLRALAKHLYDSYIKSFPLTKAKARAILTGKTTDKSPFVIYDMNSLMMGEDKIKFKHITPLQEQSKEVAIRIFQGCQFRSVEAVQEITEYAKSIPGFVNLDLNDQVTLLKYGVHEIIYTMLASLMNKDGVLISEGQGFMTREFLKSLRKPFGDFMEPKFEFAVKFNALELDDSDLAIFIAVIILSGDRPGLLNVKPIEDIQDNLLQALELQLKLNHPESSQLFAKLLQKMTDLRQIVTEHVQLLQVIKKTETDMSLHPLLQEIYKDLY
Chain of Thyrotropin-releasing hormone receptor (Homo sapiens) (P34981 whole entry, looked up): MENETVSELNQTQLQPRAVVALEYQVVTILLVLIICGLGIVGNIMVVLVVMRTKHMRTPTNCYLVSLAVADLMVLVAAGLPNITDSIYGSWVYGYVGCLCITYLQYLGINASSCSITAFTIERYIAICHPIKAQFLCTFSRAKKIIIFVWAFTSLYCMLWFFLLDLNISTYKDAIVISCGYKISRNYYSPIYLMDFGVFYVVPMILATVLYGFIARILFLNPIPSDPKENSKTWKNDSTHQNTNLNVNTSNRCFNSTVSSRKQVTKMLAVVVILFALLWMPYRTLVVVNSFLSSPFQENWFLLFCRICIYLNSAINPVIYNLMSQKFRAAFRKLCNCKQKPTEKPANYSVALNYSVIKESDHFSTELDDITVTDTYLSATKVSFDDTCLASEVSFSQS
Chain of Vitamin D3 receptor (Homo sapiens) (P11473 whole entry, looked up): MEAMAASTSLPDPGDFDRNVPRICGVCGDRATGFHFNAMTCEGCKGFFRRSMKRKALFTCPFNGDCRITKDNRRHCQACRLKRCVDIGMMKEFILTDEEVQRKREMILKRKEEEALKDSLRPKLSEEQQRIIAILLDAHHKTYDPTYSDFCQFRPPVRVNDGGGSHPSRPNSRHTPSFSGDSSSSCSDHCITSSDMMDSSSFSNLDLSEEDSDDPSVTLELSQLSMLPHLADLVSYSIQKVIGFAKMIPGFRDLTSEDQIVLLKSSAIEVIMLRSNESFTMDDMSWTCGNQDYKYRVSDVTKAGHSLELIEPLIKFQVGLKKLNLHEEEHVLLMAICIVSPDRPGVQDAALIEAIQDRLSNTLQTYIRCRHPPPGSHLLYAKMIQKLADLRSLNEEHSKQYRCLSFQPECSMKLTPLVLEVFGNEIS
Chain of Cytochrome P450 2C9 (Homo sapiens) (P11712 whole entry, looked up): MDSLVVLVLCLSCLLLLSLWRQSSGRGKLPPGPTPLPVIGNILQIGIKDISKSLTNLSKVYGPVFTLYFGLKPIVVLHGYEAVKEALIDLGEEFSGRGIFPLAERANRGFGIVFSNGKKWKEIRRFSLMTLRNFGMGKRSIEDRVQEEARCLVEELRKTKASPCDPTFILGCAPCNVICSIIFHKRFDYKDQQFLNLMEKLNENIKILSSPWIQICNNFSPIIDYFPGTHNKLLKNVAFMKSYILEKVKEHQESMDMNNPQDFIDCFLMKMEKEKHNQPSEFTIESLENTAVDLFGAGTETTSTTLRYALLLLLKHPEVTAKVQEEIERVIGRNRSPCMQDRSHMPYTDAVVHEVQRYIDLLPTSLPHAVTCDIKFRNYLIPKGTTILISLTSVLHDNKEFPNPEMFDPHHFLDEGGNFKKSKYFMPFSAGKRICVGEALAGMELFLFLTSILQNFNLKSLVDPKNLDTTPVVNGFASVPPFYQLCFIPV
Chain of Nuclear receptor subfamily 1 group I member 2 (Rattus norvegicus) (Q9R1A7 whole entry, looked up): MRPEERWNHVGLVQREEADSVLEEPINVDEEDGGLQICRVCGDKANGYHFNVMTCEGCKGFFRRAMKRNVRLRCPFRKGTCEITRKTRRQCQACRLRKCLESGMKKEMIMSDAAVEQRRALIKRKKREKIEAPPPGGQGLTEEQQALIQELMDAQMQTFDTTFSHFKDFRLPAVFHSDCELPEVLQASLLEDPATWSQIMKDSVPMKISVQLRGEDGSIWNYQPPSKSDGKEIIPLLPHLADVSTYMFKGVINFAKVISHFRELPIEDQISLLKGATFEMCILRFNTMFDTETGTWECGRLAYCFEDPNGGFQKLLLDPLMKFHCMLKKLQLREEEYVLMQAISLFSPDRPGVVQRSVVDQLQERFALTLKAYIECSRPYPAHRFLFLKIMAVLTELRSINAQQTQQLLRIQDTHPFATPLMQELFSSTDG
Chain of ATP-dependent DNA helicase Q1 (Homo sapiens) (P46063 whole entry, looked up): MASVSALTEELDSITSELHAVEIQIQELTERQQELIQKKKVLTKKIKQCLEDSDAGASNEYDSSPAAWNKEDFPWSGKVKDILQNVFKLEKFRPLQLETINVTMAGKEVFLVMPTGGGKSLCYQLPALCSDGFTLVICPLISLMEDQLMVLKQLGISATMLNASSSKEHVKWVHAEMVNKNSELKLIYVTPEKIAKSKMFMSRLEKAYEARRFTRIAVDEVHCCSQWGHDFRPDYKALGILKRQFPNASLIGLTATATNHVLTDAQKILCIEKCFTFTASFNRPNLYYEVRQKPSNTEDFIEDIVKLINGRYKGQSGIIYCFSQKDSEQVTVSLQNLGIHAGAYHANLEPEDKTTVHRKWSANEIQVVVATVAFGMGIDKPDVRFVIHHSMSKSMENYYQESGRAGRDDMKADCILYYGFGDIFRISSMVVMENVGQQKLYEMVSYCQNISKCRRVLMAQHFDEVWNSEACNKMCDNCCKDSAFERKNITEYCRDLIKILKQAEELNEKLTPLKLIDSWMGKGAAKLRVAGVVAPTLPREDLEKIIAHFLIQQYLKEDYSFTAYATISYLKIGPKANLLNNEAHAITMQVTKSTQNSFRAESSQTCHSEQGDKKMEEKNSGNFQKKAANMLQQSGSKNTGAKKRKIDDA
Chain of Galactokinase (Homo sapiens) (P51570 whole entry, looked up): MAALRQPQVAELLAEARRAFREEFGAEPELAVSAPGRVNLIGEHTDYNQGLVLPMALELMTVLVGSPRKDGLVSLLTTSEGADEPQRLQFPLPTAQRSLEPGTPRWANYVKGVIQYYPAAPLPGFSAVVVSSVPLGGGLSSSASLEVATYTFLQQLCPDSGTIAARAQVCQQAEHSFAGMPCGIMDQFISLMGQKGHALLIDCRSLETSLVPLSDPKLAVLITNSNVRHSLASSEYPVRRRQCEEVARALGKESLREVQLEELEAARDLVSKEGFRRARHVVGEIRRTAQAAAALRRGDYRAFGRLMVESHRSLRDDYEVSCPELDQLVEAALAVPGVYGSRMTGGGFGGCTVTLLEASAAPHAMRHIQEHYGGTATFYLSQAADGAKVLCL
Chain of Thyrotropin receptor (Homo sapiens) (P16473 whole entry, looked up): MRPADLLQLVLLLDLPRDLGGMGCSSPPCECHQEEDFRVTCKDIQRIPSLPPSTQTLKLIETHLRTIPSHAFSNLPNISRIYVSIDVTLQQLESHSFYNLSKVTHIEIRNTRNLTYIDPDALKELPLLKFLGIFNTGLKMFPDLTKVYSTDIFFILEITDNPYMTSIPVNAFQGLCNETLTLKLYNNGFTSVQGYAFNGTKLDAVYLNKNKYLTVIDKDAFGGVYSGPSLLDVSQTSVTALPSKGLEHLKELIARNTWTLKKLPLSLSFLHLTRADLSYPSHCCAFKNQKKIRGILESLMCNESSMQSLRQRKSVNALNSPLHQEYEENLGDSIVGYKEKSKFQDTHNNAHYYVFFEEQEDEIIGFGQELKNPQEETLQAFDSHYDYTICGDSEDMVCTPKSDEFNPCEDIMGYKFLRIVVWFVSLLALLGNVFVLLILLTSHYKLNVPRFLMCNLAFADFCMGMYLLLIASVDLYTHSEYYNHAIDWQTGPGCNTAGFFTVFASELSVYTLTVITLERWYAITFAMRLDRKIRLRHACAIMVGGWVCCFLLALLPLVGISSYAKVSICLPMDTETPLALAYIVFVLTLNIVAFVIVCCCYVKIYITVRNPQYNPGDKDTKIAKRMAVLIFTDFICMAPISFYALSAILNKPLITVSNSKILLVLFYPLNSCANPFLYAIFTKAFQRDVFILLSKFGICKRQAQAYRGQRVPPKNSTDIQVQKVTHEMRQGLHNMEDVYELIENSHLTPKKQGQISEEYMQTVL

As for `Clc1ccc(-c2nc3sccn3c2/C=N/OCc2ccc(Cl)c(Cl)c2)cc1`, the result in assay [1] and in [2] was inactive. Moreover, the Potency is 24.3 µM (active) in assay [3] and 50.1 µM (active) in assay [5]. For the same compound, the activation in [4] was 3.66%. Besides, the max response in [6] is 6.54%.

In the case of `COc1ccc2c(c1)c(CC(=O)N1CCOCC1)c(C)n2C(=O)c1ccc(Cl)cc1`, the values for the Potency in [7], in [11] and in assay [12] were 39.8 µM (active), 10 µM (active) and 12.6 µM (active), respectively. For the same compound, the Potency entry in assay [8], in [9], in assay [10], in [13] and in assay [14] was “inactive” throughout. Besides, the result in assay [15], in [17] and in [18] was inactive. In addition, in assay [16], the activation is 1.25%.

Turning to `CN1[C@@H]2CC(OC(=O)[C@H](CO)c3ccccc3)C[C@@H]1[C@H]1O[C@H]12` (stereo not given in full), the Potency entry in [19] was “inactive”. In addition, the outcome in assay [20] was inactive.
